32 targets from the supplement of paper PMC12067926 can be followed below.

A number with no mark means an inactive call.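 Rule for the calls: active = growth AUC significantly below the DMSO wells by Dunnett test; inactive = the rest.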

Compound in this experiment: CN(C)C(=O)Nc1ccc(Cl)c(Cl)c1
Briefly: relative growth (AUC of 72 h growth curve relative to DMSO control, dAUC) (ratio); higher = more growth (less inhibition), active = hit call of the paper. To be noted: 20 µM. The procedure:
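Environmental bacterial isolates (Iceland stream sediment and Silwood Park soil) and whole stream-sediment communities were grown in LB from a 1:100 dilution with each pesticide at 20 µM (1% DMSO). A600 was read hourly for 72 h and the area under a spline-fitted growth curve (AUC) was computed. dAUC is the mean AUC of 3 biological replicates divided by the mean AUC of the DMSO controls. Significance was tested by Dunnett's test against the DMSO control.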
As for Hymenobacter 1 (Hymenobacter glaciei), the relative growth is 1.02.

Sphingomonas 2 (Sphingomonas sp.): the relative growth is 1.04.

On to “Paenibacillus 1 (Paenibacillus castaneae)”, for which the relative growth is 0.883.

Regarding Aeromonas 1 (Aeromonas sp. AE235), the relative growth is 0.942.

On to Community 8, for which the relative growth is 1.11.

On to Pseudomonas 6 (Pseudomonas sp.), for which the relative growth is 1.07.

“Prolinoborus 1 (Prolinoborus fasciculus)”: the relative growth is 0.957.

As for Oryzobacter 1 (Oryzobacter terrae), the relative growth was 1.13.

For the target Community 4, the relative growth is 1.09.

Arthrobacter 3 (Arthrobacter sp.): the relative growth was 0.947.

Take Arthrobacter 1 (Arthrobacter humicola): the relative growth was 0.944.

On to Argrobacterium 1 (Agrobacterium sp.), for which the relative growth is 0.867.

Regarding Community 7, the relative growth is 1.23.

For Pseudomonas 5 (Pseudomonas baetica), the relative growth is 1.02.

Aeromonas 3 (Aeromonas popoffii): the relative growth was 0.977.

As to Pseudomonas 4 (Pseudomonas peli), the relative growth is 0.939.

Regarding Community 9, the relative growth is 1.04.

Neobacillus 1 (Neobacillus soli): the relative growth is 0.899.

Consider Serratia 1 (Serratia sp. 2015-2462-01), for which the relative growth was 0.942.

Regarding “Flavobacterium 1 (Flavobacterium glaciei)”, the relative growth was 0.999.

Take Community 6: the relative growth is 1.03.

In the case of “Pseudomonas 2 (Pseudomonas vancouverensis)”, the relative growth is 0.988.

As for Bacillus 1 (Bacillus foraminis), the relative growth is 0.958.

For Aeromonas 2 (Aeromonas sobria), the relative growth was 0.943.

Arthrobacter 2 (Arthrobacter humicola): the relative growth is 0.977.

As for Pseudomonas 1 (Pseudomonas baetica), the relative growth was 1.03.

With “Carnobacterium 1 (Carnobacterium gallinarum)”, the relative growth was 0.949.

As to “Flavobacterium 2 (Flavobacterium succinicans)”, the relative growth is 0.961.

In the case of Community 10, the relative growth was 1.05.

Regarding Rhizobium 1 (Rhizobium herbae), the relative growth is 1.19.

As to Pseudomonas 3 (Pseudomonas mandelii), the relative growth is 1.02.

As for “Microbacterium 1 (Microbacterium arborescens)”, the relative growth was 1.03.
